Among all 190,000 compounds or so, about 810 (0.43%) were called active. The list comes from a sample in which actives are over-represented; it also holds similar structures and randomly drawn compounds. Unmarked numbers belong to inactive results. No stated cut-off is given here; in the data, active means inhibition above about 50%; inactive means the rest.
What follows are compounds tested against Mannose-6-phosphate isomerase (Homo sapiens) (UniProt P34949) (assay: inhibitors of human PMI, primary screen, biochemical, fluorescence intensity, coupled assay (AID 1209;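 further: plate controls were DMSO vehicle for no effect and wells lacking substrate for full effect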)). Settings: purified PMI enzyme, at 20 µM, active compounds read high.
Chain of Mannose-6-phosphate isomerase (Homo sapiens) (P34949 whole entry, looked up): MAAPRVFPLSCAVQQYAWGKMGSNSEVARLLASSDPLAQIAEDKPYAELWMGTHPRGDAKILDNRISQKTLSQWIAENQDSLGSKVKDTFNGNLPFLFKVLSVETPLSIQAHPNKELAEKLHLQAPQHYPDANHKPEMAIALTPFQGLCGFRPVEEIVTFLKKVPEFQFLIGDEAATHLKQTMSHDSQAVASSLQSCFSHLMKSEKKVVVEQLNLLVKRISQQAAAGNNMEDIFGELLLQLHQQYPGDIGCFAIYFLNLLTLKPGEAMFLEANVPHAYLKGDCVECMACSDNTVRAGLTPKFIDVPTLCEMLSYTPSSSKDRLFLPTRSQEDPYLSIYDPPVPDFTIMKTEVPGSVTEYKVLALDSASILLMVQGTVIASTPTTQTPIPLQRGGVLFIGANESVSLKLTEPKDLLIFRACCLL

Compound | inhibition
CCN(CC)CCCn1c(C)cc2c(c1=O)C(c1cc(OC)c(OC)cc1OC)C(C#N)=C(N)O2 (stereo unspecified) | -0.8%
O=C(OC(C(=O)NCc1ccco1)C(OC(=O)c1ccccc1)C(=O)NCc1ccco1)c1ccccc1 (stereo unspecified) | -6.4%
CC(C)CC(C(=O)Nc1ccc2c(c1)OCCO2)N1C(=O)c2ccccc2C1=O (stereo unspecified) | -13.9%
O=C(CSc1n[nH]c(=O)[nH]c1=O)Nc1ccc(C(=O)O)cc1 | -8.4%
CC(=O)c1cn(CCCCCCCn2cc(C(C)=O)c(=O)[nH]c2=O)c(=O)[nH]c1=O | 1.5%
Cc1c(N=C2C(=O)Nc3ccccc32)c(=O)n(-c2ccccc2)n1C | 0.4%
O=[N+]([O-])c1ccc(O)c2cccnc12 | -10.1%
CCN1C(=O)CSc2ccc(C(=O)OC)cc21 | -2.3%
O=C1Nc2ccccc2C12OCCO2 | -6.7%
Cc1ccc(S(=O)(=O)N2CCCC2C(=O)Nc2nccs2)cc1 (stereo unspecified) | -9.8%
Clc1ccc(-c2ccc(/C=N/Nc3cc(N4CCOCC4)nc(N4CCOCC4)n3)o2)cc1 | 47.2%
O=C(COC(=O)c1cccnc1Cl)Nc1ccccc1OC(F)F | -0.4%
CC1CCc2c(sc(NC(=O)COC(=O)C3CCCO3)c2C#N)C1 (stereo unspecified) | -3.7%
CC(=O)c1c(C)[nH]c(C(=O)OCC(=O)Nc2cc(Cl)ccc2[N+](=O)[O-])c1C | 9.3%
C/C(=C\C(=O)c1ccccc1)NNc1nc2ccccc2s1 | -3.4%
COCCCn1c(=NC(=O)c2ccc3c(c2)OCO3)c(C#N)cc2c(=O)n3cccc(C)c3nc21 | 1.8%
C=CCn1c(N)c(C(=O)NCC2CCCO2)sc1=S (stereo unspecified) | -2.2%
Brc1ccc(N=Cc2ccccn2)cc1 | -9.1%
Brc1cccc(-c2nnc3sc(CN4CCC5(CC4)OCCO5)cn23)c1 | 101% (active)
COCCn1c(C(=O)N2CCCC2)cc2c1C[C@H]1CN(C(=O)c3ccccc3)[C@@](Cc3ccc(F)cc3)(C(=O)OC)[C@@H]21 | 13.8%
O=C(CCc1ccc(S(=O)(=O)N2CCOCC2)cc1)N/N=C/c1ccc(O)c(O)c1O | 57.6% (active)

Compound | inhibition
CCCC[n+]1c(C)sc2cc(OC)ccc21 | 16.5%
COCCN(CC(=O)NCC1CCCO1)C(=O)CCC(=O)Nc1cc(C)ccn1 (stereo unspecified) | -12.3%
Cc1ccc(/C=N/N(C)C2=NS(=O)(=O)c3ccccc32)o1 | 107% (active)
CCN1CCN(c2nc3ccccc3nc2C(C#N)C(=O)OCc2ccccc2)CC1 (stereo unspecified) | 8.9%
CN(c1nnc(N)s1)C1CCCCC1 | -8.5%
O=C(CN1CCCC1)Nc1cc(F)ccc1F | -1.6%
COc1cc(C(=S)N2CCN(c3cccc(Cl)c3)CC2)ccc1O | 58.8% (active)
CC(=O)Oc1ccc2c(=O)c(N3C(=O)c4ccccc4C3=O)c(C)oc2c1C | 14.5%
NNC(=O)CNc1cccc(Cl)c1 | -2.4%
COc1ccccc1C1=Nn2c(COc3ccccc3)nnc2SC1 | 67.8% (active)
COc1ccc(NS(=O)(=O)c2ccc(N3CCCC3)c(NC(=S)Nc3cccc(S(=O)(=O)N(C)C)c3)c2)cc1 | 69.9% (active)
COC(=O)[C@@]1(Cc2ccc(F)cc2)[C@H]2c3cc(C(=O)N4CCCC4)n(CCc4ccc(O)c(O)c4)c3C[C@H]2CN1C(=O)c1ccccc1 | 50.8% (active)
Cn1c(-c2cccc(Br)c2)n[nH]c1=O | -8.4%
CC1=C(C)/C(=N/OC(=O)c2cccc([N+](=O)[O-])c2)C=CC1=O | 4.4%
CC(C)(C)NC(=O)COc1ccc(CNc2ccc3[nH]c(=O)[nH]c3c2)cc1 | 62.2% (active)
CCc1cccc(CC)c1NC(=O)c1cc(CN2C(=O)c3ccccc3C2=O)ccc1OC | 3%
COc1cccc(NC(=S)/C(=C(\[O-])c2ccc([N+](=O)[O-])cc2)[n+]2ccccc2)c1 | -1.1%
COc1cc(N=C2C(=O)N3c4c(cccc42)C(C)=CC3(C)C)cc(OC)c1 | 34.1%
Cc1nn(C2CCS(=O)(=O)C2)c(Cl)c1/C=C/C(=O)OCC(=O)Nc1ccccc1[N+](=O)[O-] (stereo unspecified) | 18.2%
C[N+](C)(C)CCCNC(=O)c1ccc(/C=N/O)nc1 | 83.5% (active)
CC1CCN(C(=O)c2ccc(SCc3ccccc3F)c([N+](=O)[O-])c2)CC1 | 20%

Compound | inhibition
Cc1ccc(S(=O)(=O)ON=C2CCN(S(=O)(=O)c3ccccc3)CC2)cc1 | 8%
COC(=O)c1ccc(CSc2nnc(C)s2)cc1 | 8.5%
Oc1ccc(/C=N/n2c(-c3ccco3)csc2=Nc2cccnc2)c(O)c1 | -1.6%
CC(=O)c1c(C)oc2c1C(=O)c1ccccc1C2=O | 0.2%
C#CCOCCOCCOCCNc1nc(N2CCN(C(=O)[C@H]([C@@H](C)CC)n3cc(CCCN=C(N)N)nn3)CC2)nc(N2CCN(C(=O)[C@H](C)n3cc(CCCN=C(N)N)nn3)CC2)n1 | -22.8%
CC1(C)CC2(CC(c3ccccc3F)c3cc(Cl)c(O)cc3O2)NC(=S)N1 (stereo unspecified) | -8.2%
NS(=O)(=O)c1ccc(N/N=C/c2ccccc2Br)cc1 | 2%
O=C(CC1SC(=O)N(Cc2cccc3ccccc23)C1=O)Nc1nccs1 (stereo unspecified) | 9.8%
Cc1c(Cl)cccc1NC(=S)NN | 5.2%
CNCc1ccccc1Sc1ccc(O)c(O)c1 | 74.9% (active)
CN(c1ccccc1)S(=O)(=O)c1cccc(C(=O)NNC(=O)c2ccccc2)c1 | 7.8%
COc1ccccc1-n1c(=S)[nH]c2c(sc(=S)n2-c2ccccc2)c1=O | -4.5%
COc1ccc(NS(=O)(=O)c2cccc3nonc23)c(OC)c1 | -1.3%
COc1ccc(-c2nc(CN3CCC(c4ccccc4)CC3)c(C)o2)cc1OC | 12.5%
S=c1[nH]nc(-c2cccnc2)o1 | -18.4%
NNC(=O)c1cccc(O)c1 | 10%
Nc1nnc(-c2ccncc2)s1 | 13.4%
O=C(Nc1ccccc1OC(F)F)c1ccc(F)cc1 | 109% (active)
CC(C)CN(C(=O)CN1CCC(C)CC1)c1c(N)n(CC(C)C)c(=O)[nH]c1=O | -5.2%

Source: PubChem BioAssay AID1209 (Sanford-Burnham Center for Chemical Genomics, 2008)
